GLP1R ag: agonists of human GLP-1 receptor. P43220. HEK293 GLP-1R CRE-luciferase, luminescence, 4-6 h; cells express a hypersensitive GLP-1R form. Potency, µM (top dose mostly 45.6 µM), most hits filed as activators. actives 0.007% (n = 380,000). AID 624172
Target sequence (P43220 whole entry, looked up): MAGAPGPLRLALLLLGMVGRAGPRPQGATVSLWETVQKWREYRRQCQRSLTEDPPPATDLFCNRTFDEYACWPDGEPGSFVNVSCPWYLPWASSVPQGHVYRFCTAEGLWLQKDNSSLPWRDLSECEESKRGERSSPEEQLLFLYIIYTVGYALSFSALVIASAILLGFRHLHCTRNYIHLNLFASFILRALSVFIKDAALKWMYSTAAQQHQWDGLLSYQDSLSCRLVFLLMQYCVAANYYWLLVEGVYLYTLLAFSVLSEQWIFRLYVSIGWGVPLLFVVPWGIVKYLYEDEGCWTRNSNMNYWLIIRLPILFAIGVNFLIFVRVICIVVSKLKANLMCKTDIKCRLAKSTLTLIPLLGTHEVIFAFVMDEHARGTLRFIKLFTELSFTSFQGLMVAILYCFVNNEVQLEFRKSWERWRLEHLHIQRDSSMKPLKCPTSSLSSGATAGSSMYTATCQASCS
GLP1R cytotox: cytotoxic in the GLP-1 receptor inverse agonist counter-screen. HEK293 cAMP-luciferase reporter cells, luminescence, 24 h. AID 624418. actives 0.13% (n = 410,000). Potency, µM (top dose mostly 38.3 µM), most hits filed as inhibitors;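 also: loss of luciferase light is scored as toxicity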
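To flag toxic compounds, the library was rerun on cells for 24 hr at 37 deg C and 5% CO2. Viability-linked luminescence was captured 12 min after adding luciferase detection reagent.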
GLP1R inv ag: GLP-1 receptor (human) inverse agonism; P43220; HEK293 GLP-1R CRE-luciferase, luminescence, 24 h; GLP-1R form is constitutively active; Potency, µM (titrated, usually from 38.3 µM), most hits filed as inhibitors; actives 1.6% (n = 410,000); also: nearly all actives have a fitted effect of over 55% in size
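Stable HEK293 clone (constitutively active GLP-1R + cAMP-response luciferase); 200 cells/uL plated, 12 h pre-culture, compound 24 hr, 37 deg C/5% CO2; detection reagent 12 min RT; luminescence.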
ClpP mod: qHTS Assay for Activators of ClpP; purified B. subtilis ClpP, FRET peptide cleavage, 20 min; ATP-dependent Clp protease proteolytic subunit (Bacillus subtilis (strain 168)), P80244; actives 1.9% (n = 340,000); AID 651965, 2013; Potency, µM (highest dose often 57.5 µM); active = well fitted falling curve with a large enough effect; inconclusive = small, poorly fitted or top-dose-only effect; inactive = no such curve, though single readings can be large or run the other way; also: the source files actives as falling curves though it sought activators and does not explain the sign; nearly all actives have a fitted effect of over 65% in size
Target sequence (P80244 whole entry, looked up): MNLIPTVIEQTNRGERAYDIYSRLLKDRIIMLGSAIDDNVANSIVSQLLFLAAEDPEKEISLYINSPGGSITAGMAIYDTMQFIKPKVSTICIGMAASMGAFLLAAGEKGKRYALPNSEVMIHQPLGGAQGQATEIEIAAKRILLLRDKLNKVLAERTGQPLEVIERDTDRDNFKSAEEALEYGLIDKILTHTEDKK
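ClpP 10 microg/mL final, pH 8 Tris/KCl buffer with BSA, glycerol, Tween-20; compound pinned in; FRET-FV substrate; RT 20 min; Ex320/Em430; ΔFRET vs ADEP 5.8 microM, DMSO, no enzyme.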
Large screens that a line does not name were inactive; ! = repeats disagree. Shown are actives, neighbours in structure and some others; about 3.2% of the full set was active somewhere. Unless noted, calls follow the shape of the dose curve; as a rule, active = well fitted curve in the direction sought with a large enough effect; inconclusive = small, poorly fitted or top-dose-only effect, or another doubt; inactive = no such curve, though single readings can be large; an effect the other way counts as inactive or inconclusive.

COc1ccc(CNC(=O)c2cc(-c3ccc(OC)c(OC)c3)nc3n[nH]c(-c4ccc(C)cc4)c23)cc1	ClpP mod inconclusive (no result: GLP1R ag)
CCC(C)(C)n1nnnc1CN(Cc1ccco1)Cc1cc2cc3c(cc2[nH]c1=O)OCO3	ClpP mod 31.6µM
C=C(C)COc1ccc2c(CC)cc(=O)oc2c1C	GLP1R ag inconclusive, ClpP mod 12.6µM
CN(C)c1ccc(C=Nc2ccccc2C(N)=O)cc1	ClpP mod 25µM
COc1cc(C(=O)NC(=S)Nc2ccccc2N2CCCC2)cc(OC)c1OC	GLP1R cytotox inconclusive
O=C(NNC(=O)c1ccc(Cl)cc1Cl)Nc1ccccc1	none
CCOC(=O)N1CCc2c(sc3c2c(=O)n(-c2ccccc2C(F)(F)F)c(=O)n3Cc2ccccc2C)C1	none (no result: GLP1R ag)
CC1CCC(C(C)C)C(OC(=O)COC(=O)c2cccn2C)C1 (stereo not drawn)	GLP1R inv ag 10µM
CCCN1CNc2c(c(=O)[nH]c(=S)n2CCc2ccc(C)cc2)C1	none (no result: GLP1R ag, GLP1R cytotox, GLP1R inv ag)
CCOC(=O)C1CCCN(c2nc3c(S(=O)(=O)c4ccc(CC)cc4)nnn3c3ccsc23)C1 (stereo not drawn)	ClpP mod 31.6µM (no result: GLP1R ag)
COC(=O)C1=C(C)N(Cc2ccc(C)cc2)C(=O)/C1=C\c1ccc(O)c(OC)c1	none
CCCC1=NN(C(=O)C(=O)Nc2ccc(Br)cc2)C(O)(C(F)(F)F)C1 (stereo not drawn)	GLP1R cytotox inconclusive, GLP1R inv ag 7.1µM (no result: ClpP mod)
CCCOc1ccc2c(CC)cc(=O)oc2c1C	ClpP mod inconclusive
CCN(CC#CCC(O)(c1ccccc1)C1CCCC1)C(C)C (stereo not drawn)	GLP1R inv ag 11µM
O=C(CN1C(=O)C(=O)N(CCC2=CCCCC2)C1=O)c1c[nH]c2ccccc12	GLP1R cytotox inconclusive, GLP1R inv ag inconclusive, ClpP mod 11µM
Cc1ccc(C)c(N2CCN(C(=O)Cn3c(-c4cccs4)cc4ccccc43)CC2)c1	GLP1R inv ag inconclusive, ClpP mod 16µM (no result: GLP1R ag)
COc1ccc(-c2nc(S(=O)(=O)c3ccc(C)cc3)c(NCc3ccccc3)o2)cc1	GLP1R inv ag inconclusive (no result: GLP1R ag)
O=C1OCCN1C(=O)[C@H]1[C@H](c2ccc([N+](=O)[O-])cc2)C(c2cccc(Cl)c2)=NN1c1ccc(Br)cc1	GLP1R inv ag inconclusive
O=C(CN1CCCC1)N/N=C/c1c(O)ccc2ccccc12	GLP1R inv ag 2.8µM
Cc1ccc(S(=O)(=O)Nc2ccccc2C(=O)NCC2CCCO2)cc1 (stereo not drawn)	ClpP mod inconclusive
COc1ccc(C(CNC(=O)c2cc3c(s2)CCC(C)C3)N2CCCC2)cc1 (stereo not drawn)	GLP1R cytotox inconclusive, GLP1R inv ag inconclusive
CC(=O)NCCc1cc2cc(C)c(C)cc2[nH]c1=O	ClpP mod inconclusive
COC(=O)c1cc2c(ccn2-c2ccc(F)cc2)n1Cc1ccc(OC(C)=O)cc1	GLP1R inv ag inconclusive, ClpP mod 28.2µM
Cc1ccc(C)c(N2CCN(C(=O)CN3C(=O)CSc4c3c(C)nn4-c3ccccc3)CC2)c1	none (no result: GLP1R ag)
CCn1c(-c2cc3c(C(F)(F)F)nn(C)c3s2)n[nH]c1=S	ClpP mod 28µM
O=c1[nH]c(=O)c2[nH]c(=O)[nH]c2[nH]1	none (no result: GLP1R cytotox, GLP1R inv ag, ClpP mod)
COc1ccc(-c2cc(C)no2)cc1S(=O)(=O)N1CCN(c2ccccc2F)CC1	GLP1R inv ag 10µM!
COc1ccc(CNC(=O)c2[nH]c(C)c(C(C)=O)c2C)cc1	none (no result: ClpP mod)
CCCCN1CCc2nc(N3CCN(C)CC3)ncc2C1	none (no result: GLP1R ag)
Cc1ccccc1NC(=O)OCc1cccnc1Sc1ccc(Cl)cc1	none
COc1ccc(Cl)cc1NC(=O)CSc1nc(=O)n(CCN(C)C)c2c1CCCC2	GLP1R inv ag 11µM
Cc1ccc(C)c(NC(=O)CN(C)S(=O)(=O)c2cccc3nsnc23)c1	none (no result: GLP1R ag)
O=C(c1cc(S(=O)(=O)N2CCOCC2)ccc1F)N(CCc1ccccc1)Cc1ccccc1	GLP1R inv ag 10µM (no result: ClpP mod)
Cc1cccn2c(=O)cc(COc3ccc(NC(=O)C(C)Oc4ccccc4)cc3)nc12 (stereo not drawn)	none (no result: GLP1R ag)
O=C(N/N=C1\C/C(=N\NC(=O)c2ccncc2)c2ccccc21)c1ccncc1	none
CCc1ccc2oc(-c3cc(NC(=O)c4cccnc4)cc(C)c3O)nc2c1	none
COc1ccc(/C=C/c2nc(C#N)c(NC3CCCCC3)o2)cc1OC	none (no result: GLP1R ag)
CCOC(=O)N1CCc2c(sc3c2c(=O)n(-c2ccc(Cl)cc2)c(=O)n3Cc2cccc(OC)c2)C1	none (no result: GLP1R ag)
O=C1c2ccccc2NC(c2cccnc2)N1c1ccccc1F (stereo not drawn)	ClpP mod 11µM
O=C(N/N=C/c1cccs1)c1n[nH]c2c1CCCC2	GLP1R inv ag 3.2µM
COc1ccc(NC(=S)NC(NC(=O)c2ccc(Cl)cc2Cl)C(Cl)(Cl)Cl)c([N+](=O)[O-])c1 (stereo not drawn)	GLP1R cytotox inconclusive, GLP1R inv ag 10µM
CCc1ccc2nc(N(CCN(C)C)C(=O)c3ccc4ccccc4c3)sc2c1	GLP1R inv ag 12.6µM
CC(C)c1ccc(NC(=O)C(Cc2ccccc2)n2cccc2)cc1 (stereo not drawn)	GLP1R inv ag inconclusive (no result: GLP1R ag)
Brc1c(CSc2nncn2-c2ccccc2)nc2ncccn12	ClpP mod 10µM
COC(=O)c1[nH]c2cccc(OC)c2c1NC(=O)CCN1CCN(c2ccccc2OC)CC1	GLP1R inv ag inconclusive, ClpP mod inconclusive
CCCOc1ccc(-c2nnc(-c3ccco3)o2)cc1	GLP1R inv ag inconclusive, ClpP mod 40µM
CCOc1cc2[nH]c(=O)n(CCCCCC(=O)NC(C)CC)c(=O)c2cc1OCC (stereo not drawn)	none (no result: GLP1R ag)
O=C(CN1C(=O)NC2(CCc3ccccc32)C1=O)c1ccc(Cl)cc1 (stereo not drawn)	GLP1R inv ag inconclusive (no result: ClpP mod)
CC1(C)Cc2[nH]c(=O)c(C#N)cc2CS1	ClpP mod 14.1µM
O=C(Cn1cnc2c(nnn2Cc2ccc(F)cc2)c1=O)N1CCN(c2ccccc2)CC1	ClpP mod 25µM
CCOc1ccc(S(=O)(=O)Nc2ccccc2C(=O)NCC2CCCO2)cc1 (stereo not drawn)	ClpP mod 28µM
CSc1nc2nccc(-c3ccc(Oc4ccccc4)cc3)n2n1	GLP1R inv ag inconclusive, ClpP mod 28µM
Cc1cc(C)cc(C(=O)N2CCN(Cc3ccc4c(c3)OCO4)CC2)c1	GLP1R inv ag inconclusive
N#Cc1ccccc1NC(=O)C(=O)NCCc1csc2nc(-c3cccc(F)c3)nn12	none (no result: GLP1R ag)
CCCN1CNc2c(c(=O)[nH]c(=S)n2CCc2cccc(Cl)c2Cl)C1	none (no result: GLP1R ag, GLP1R cytotox, GLP1R inv ag)
COc1ccc(-c2nc3cc(NC(=O)Cc4ccc(OC)c(OC)c4)ccc3o2)cc1	ClpP mod 14.1µM
C[C@@]12CCC=C[C@H]1[C@H](c1ccc(/C=C/c3ccccc3)cc1F)N(Cc1ccccc1)C2=O	GLP1R inv ag 7.94µM
COc1cccc(C(C)(O)c2nc(-c3ccc(Cl)cc3)cs2)c1 (stereo not drawn)	GLP1R inv ag inconclusive
N#Cc1cn(-c2ccccc2)nc1-c1ccco1	none
CSc1ccc(CN(C)C(=O)C(c2ccccc2)c2ccccc2)cc1	GLP1R inv ag 10µM

High-throughput results as filed in PubChem BioAssay.
